Experimental data: PubChem BioAssay
Active and inactive are the calls of the source.

Legend:
[1] = tested on: PRMT1 (protein arginine N-methyltransferase 1); test: PRMT1 binders on small-molecule microarrays, primary screen, biochemical, small-molecule microarray, 635 nm fluorescence (AID 1088); details: small-molecule microarray binding, higher = more signal;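 also: binding of Prmt1 protein to compounds spotted on small-molecule microarray slides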
[2] = yeast growth modulation, basal conditions, primary screen, YJM789 clinical isolate, OD600, 24 h (AID 1089);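 also: growth of clinical yeast isolate S. cerevisiae YJM 789 seeded 1000 cells per well; test concentration not given here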; details: S. cerevisiae YJM789 growth, higher = more signal, called active from +8 up or from −8 down
[3] = fission yeast growth modulation, primary screen, strain 972, OD600, 24 h, no modulator (AID 1090);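 also: basal condition with compound alone and no growth modifier present; test concentration not given here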; details: S. pombe 972 growth, higher = more signal, called active from +8 up or from −8 down
[4] = S. cerevisiae growth modulation with rapamycin, primary screen, strain BY4716, OD600, 96 h (AID 1091); details: higher = more signal, called active from +8 up or from −8 down; also: test concentration not given here
[5] = target: Torsin-1A-interacting protein 2 (Homo sapiens) (UniProt Q8NFQ8); test: LULL1 binders on small-molecule microarray, primary screen, cell lysate, human LULL1 lysate, 635/667 nm fluorescence (AID 1092); details: hLULL1 lysate binding, 635 nm fluorescence, higher = more signal;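 also: probe is lysate of COS7 cells overexpressing human LULL1; score merges per-feature 667 nm fluorescence with signal-to-noise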
Chain of Torsin-1A-interacting protein 2 (Homo sapiens) (Q8NFQ8 whole entry, looked up): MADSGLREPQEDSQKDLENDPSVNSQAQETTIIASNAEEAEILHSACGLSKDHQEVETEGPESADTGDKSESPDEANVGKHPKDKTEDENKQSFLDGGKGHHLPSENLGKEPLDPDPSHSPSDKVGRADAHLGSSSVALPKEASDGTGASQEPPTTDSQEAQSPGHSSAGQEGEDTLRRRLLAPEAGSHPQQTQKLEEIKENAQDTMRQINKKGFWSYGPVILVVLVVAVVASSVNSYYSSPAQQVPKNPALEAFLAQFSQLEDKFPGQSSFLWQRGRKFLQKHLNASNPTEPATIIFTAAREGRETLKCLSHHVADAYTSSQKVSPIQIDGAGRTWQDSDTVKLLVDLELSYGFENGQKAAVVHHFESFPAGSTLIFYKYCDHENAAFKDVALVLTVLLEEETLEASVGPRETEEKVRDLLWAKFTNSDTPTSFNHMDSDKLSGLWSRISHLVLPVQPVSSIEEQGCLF

[6] = E. coli growth modulation, two-sided OD650, primary screen, E. coli filamentation project, strain DRC41, 24 h (AID 1093); details: OD650, 24 h, higher = more signal, called active from +8 up or from −8 down;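 also: MC1000 strain lacking acrAB efflux and sulA so SOS filamentation is blocked; test concentration not given here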
[7] = small-molecule microarray binders of probe aLefty2, primary screen, biochemical, biotinylated probe, 635/667 nm fluorescence (AID 1094); details: higher = more signal;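 also: score merges spot fluorescence near 667 nm with spot signal-to-noise ratio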
[8] = tested on: Noggin (protein binding on small-molecule microarray); test: Noggin binders on small-molecule microarray, primary screen, biochemical, 635/667 nm fluorescence (AID 1095); details: 635 nm fluorescence, higher = more signal;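 also: score merges 667 nm feature fluorescence with signal to noise over triplicate slides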
[9] = target: Neurogenic locus notch homolog protein 3 (Homo sapiens) (UniProt Q9UM47); test: NOTCH3 binders on small-molecule microarray, primary screen, biochemical, 635/667 nm fluorescence (AID 1096); details: NOTCH3 binding, 635 nm fluorescence, higher = more signal
Chain of Neurogenic locus notch homolog protein 3 (Homo sapiens) (Q9UM47 whole entry, looked up): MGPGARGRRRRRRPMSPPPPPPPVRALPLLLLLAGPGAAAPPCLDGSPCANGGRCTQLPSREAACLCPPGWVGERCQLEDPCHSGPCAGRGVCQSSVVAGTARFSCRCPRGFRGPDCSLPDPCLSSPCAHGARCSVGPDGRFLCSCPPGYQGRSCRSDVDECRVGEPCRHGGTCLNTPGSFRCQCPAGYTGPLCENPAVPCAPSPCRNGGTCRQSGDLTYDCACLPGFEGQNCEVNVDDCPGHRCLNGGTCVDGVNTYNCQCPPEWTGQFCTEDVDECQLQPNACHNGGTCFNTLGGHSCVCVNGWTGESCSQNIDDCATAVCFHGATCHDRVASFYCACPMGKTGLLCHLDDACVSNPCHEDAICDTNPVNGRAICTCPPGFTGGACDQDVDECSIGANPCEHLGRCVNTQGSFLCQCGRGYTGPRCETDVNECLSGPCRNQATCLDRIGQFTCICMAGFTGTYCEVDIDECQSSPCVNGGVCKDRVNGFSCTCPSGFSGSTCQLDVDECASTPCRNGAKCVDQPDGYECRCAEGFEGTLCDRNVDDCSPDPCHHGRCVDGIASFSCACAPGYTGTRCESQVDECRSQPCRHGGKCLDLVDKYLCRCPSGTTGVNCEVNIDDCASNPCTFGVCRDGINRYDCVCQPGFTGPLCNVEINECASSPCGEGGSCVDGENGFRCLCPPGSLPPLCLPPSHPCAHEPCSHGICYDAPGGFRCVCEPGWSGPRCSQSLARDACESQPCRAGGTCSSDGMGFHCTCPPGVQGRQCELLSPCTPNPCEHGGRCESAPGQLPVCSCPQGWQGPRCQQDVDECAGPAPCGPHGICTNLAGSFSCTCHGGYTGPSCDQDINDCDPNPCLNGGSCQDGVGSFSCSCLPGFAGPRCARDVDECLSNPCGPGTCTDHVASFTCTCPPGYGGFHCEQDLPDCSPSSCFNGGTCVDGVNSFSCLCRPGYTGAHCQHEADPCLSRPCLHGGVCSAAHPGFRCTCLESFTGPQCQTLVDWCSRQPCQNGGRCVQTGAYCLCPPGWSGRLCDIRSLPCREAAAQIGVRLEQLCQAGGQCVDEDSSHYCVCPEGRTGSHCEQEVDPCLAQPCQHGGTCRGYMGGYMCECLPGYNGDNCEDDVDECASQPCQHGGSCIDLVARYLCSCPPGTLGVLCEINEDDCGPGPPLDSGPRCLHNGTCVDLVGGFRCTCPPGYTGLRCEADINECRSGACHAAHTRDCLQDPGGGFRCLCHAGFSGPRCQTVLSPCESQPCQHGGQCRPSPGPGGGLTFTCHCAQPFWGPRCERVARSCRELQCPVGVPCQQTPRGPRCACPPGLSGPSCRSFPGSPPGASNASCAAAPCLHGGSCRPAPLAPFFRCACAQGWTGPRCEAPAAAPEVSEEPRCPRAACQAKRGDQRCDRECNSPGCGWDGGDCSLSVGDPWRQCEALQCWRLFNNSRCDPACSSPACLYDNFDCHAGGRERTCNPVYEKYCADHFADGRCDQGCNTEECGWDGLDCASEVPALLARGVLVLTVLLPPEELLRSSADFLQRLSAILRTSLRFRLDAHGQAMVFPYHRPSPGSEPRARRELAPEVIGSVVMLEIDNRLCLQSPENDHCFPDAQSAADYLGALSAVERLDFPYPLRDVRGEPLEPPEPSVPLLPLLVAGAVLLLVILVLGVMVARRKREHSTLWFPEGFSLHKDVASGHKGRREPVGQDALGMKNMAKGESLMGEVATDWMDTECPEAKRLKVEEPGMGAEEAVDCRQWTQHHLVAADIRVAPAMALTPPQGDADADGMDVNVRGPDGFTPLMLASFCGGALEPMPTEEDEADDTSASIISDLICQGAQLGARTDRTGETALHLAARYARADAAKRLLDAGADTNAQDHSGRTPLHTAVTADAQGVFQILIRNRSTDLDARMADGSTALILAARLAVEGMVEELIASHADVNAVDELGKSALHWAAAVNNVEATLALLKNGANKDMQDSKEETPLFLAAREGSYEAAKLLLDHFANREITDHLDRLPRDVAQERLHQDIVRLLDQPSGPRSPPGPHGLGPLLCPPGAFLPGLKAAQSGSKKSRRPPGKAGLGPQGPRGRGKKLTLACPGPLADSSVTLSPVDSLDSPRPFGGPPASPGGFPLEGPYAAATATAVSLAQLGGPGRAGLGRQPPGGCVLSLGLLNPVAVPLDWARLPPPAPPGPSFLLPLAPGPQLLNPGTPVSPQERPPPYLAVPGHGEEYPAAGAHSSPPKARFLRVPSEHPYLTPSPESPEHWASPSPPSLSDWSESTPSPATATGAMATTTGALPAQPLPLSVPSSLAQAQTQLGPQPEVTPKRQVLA

[10] = small-molecule microarray binders of probe aEGFR, primary screen, biochemical, biotinylated probe, 635/667 nm fluorescence (AID 1097); details: higher = more signal;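 also: probe is a biotinylated anti-EGFR antibody binding compounds printed on slides; score combines fluorescence near 667 nm and signal to noise of each spot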
[11] = tested on: Plasmodium falciparum Sir2 (PF13_0152, Sir2A); test: pfSir2 binders on small-molecule microarrays, primary screen, biochemical, small-molecule microarray, 635 nm fluorescence (AID 1098); details: small-molecule microarray binding, fluorescence 635 nm; higher = more signal;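 also: score merges spot fluorescence intensity with its signal-to-noise ratio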
[12] = small-molecule microarray binders of probe aDKK1, primary screen, biochemical, biotinylated probe, 635/667 nm fluorescence (AID 1099); details: higher = more signal;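 also: score merges 667nm spot fluorescence with signal to noise across triplicate slides; reference of the scale not given here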
[13] = small-molecule microarray binders of probe aCHRDL2, primary screen, biochemical, biotinylated probe, 635/667 nm fluorescence (AID 1100); details: higher = more signal
[14] = splicing luciferase reporter signal modulators, primary screen, spliceosome inhibition project, cell-based, HEK293, splice +/- reporter (AID 1101); details: luminescence, 24 h, higher = more signal, called active from +8 up or from −8 down;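 also: HEK293 cells carrying a splicing-competent luciferase reporter gene; test concentration not given here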
[15] = target: Fibroblast growth factor 10 (Homo sapiens) (UniProt O15520); test: FGF10 binders on small-molecule microarrays, primary screen, biochemical, small-molecule microarray, 635 nm fluorescence (AID 1102); details: FGF10 binding, fluorescence 635 nm, higher = more signal
Chain of Fibroblast growth factor 10 (Homo sapiens) (O15520 whole entry, looked up): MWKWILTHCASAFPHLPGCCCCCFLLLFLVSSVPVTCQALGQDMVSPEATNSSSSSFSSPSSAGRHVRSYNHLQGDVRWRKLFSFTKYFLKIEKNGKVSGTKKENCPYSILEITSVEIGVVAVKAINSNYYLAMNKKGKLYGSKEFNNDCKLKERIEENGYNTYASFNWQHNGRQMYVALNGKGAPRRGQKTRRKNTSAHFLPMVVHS

[16] = tested on: glycogen synthase kinase-3 (GSK3A per assay name; protocol says GSK3B); test: GSK3 binders on small-molecule microarrays, primary screen, biochemical, small-molecule microarray, 635 nm fluorescence, GSK3A (AID 1103); details: small-molecule microarray binding, fluorescence 635 nm; higher = more signal; also: the record names both GSK3A and GSK3B
[17] = target: Epidermal growth factor receptor (Homo sapiens) (UniProt P00533); test: EGFR binders on small-molecule microarrays, primary screen, biochemical, small-molecule microarray, 635 nm fluorescence (AID 1104); details: EGFR binding, higher = more signal;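 also: score merges 667 nm emission intensity with spot signal to noise over triplicate slides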
Chain of Epidermal growth factor receptor (Homo sapiens) (P00533 whole entry, looked up): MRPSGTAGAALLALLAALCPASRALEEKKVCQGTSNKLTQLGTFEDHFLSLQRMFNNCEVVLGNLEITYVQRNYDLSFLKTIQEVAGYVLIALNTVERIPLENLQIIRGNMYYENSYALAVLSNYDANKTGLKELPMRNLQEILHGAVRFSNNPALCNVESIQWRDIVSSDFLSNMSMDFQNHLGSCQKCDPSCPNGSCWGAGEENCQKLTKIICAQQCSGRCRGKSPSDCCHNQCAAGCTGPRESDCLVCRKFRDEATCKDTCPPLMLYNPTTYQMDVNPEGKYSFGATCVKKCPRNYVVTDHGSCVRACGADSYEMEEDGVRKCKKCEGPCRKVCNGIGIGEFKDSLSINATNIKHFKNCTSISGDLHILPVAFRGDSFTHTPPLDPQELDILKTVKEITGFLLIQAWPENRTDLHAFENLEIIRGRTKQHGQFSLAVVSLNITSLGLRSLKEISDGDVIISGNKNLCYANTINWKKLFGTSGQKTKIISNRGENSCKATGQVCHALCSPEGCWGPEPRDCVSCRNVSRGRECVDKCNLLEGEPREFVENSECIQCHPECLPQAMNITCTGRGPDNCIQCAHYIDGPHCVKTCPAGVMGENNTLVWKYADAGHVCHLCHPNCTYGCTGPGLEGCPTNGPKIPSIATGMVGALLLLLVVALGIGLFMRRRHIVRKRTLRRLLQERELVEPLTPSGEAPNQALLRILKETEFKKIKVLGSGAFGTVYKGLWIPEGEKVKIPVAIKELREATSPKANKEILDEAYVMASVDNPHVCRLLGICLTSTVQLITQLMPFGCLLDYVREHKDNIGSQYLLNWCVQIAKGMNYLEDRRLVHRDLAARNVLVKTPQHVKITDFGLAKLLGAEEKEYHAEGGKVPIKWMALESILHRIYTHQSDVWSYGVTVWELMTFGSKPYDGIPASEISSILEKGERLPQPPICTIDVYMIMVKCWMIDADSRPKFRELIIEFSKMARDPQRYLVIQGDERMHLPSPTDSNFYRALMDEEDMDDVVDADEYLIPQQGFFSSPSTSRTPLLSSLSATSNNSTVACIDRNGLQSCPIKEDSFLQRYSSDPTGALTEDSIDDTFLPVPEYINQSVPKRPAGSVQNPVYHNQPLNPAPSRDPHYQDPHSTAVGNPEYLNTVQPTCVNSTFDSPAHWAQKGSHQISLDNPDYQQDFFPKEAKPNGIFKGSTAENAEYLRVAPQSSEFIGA

[18] = target: Follistatin-related protein 3 (Homo sapiens) (UniProt O95633); test: FSTL3 binders on small-molecule microarrays, primary screen, biochemical, small-molecule microarray, 635 nm fluorescence (AID 1105); details: FSTL3 binding, higher = more signal;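 also: score merges emission near 667 nm and signal to noise per printed spot across three slides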
Chain of Follistatin-related protein 3 (Homo sapiens) (O95633 whole entry, looked up): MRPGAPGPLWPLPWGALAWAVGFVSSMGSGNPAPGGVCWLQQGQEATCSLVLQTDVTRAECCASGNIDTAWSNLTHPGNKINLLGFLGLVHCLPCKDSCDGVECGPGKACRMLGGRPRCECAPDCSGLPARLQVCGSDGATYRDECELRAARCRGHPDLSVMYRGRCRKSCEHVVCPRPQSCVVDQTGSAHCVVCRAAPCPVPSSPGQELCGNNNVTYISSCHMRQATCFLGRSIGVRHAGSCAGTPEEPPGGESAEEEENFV

[19] = target: Dickkopf-related protein 1 (Homo sapiens) (UniProt O94907); test: DKK1 binders on small-molecule microarrays, primary screen, biochemical, small-molecule microarray, 635 nm fluorescence scan (AID 1106); details: DKK1 binding, higher = more signal;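 also: score merges emission near 667 nm with signal to noise over three replicate slides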
Chain of Dickkopf-related protein 1 (Homo sapiens) (O94907 whole entry, looked up): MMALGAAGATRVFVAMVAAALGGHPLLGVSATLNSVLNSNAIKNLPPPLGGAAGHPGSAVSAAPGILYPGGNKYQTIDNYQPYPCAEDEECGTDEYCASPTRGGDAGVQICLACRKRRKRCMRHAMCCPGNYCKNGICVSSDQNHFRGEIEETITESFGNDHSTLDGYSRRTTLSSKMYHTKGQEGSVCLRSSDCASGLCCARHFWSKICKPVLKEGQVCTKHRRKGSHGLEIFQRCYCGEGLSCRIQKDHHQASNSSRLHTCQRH

[20] = tested on: Inhibin beta A chain (activin A); test: INHBA (activin A) binders on microarrays, primary screen, biochemical, small-molecule microarray, 635 nm fluorescence scan (AID 1107); details: small-molecule microarray binding, higher = more signal;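 also: mouse activin A protein probed at 4.33 µg/mL on printed slides; score merges bound-protein fluorescence near 667 nm with spot signal-to-noise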

Row | Structure (SMILES) | composite z-score [1] | z-score [2] | z-score [3] | z-score [4] | composite z-score [5] | z-score [6] | composite z-score [7] | composite z-score [8] | composite z-score [9] | composite z-score [10] | composite z-score [11] | composite z-score [12] | composite z-score [13] | z-score [14] | composite z-score [15] | composite z-score [16] | composite z-score [17] | composite z-score [18] | composite z-score [19] | composite z-score [20]
1 | CCOC(=O)[C@H](Cc1ccccc1)NC(=O)CCC1CC(OC(=O)NCc2ccc3c(c2)OCO3)CC2(CCCC(COC(=O)NCc3ccccc3)O2)O1 (stereo not given in full) | 1.06 | 0.284 (inactive) | 0.158 (inactive) | 0.942 (inactive) | 1.27 | 0.641 (inactive) | -0.0174 | 0.573 | 0.941 | -0.0084 | 0.403 | -0.125 | -0.468 | -1.03 (inactive) | 1.02 | 0.78 | 0.361 | 1.02 | 0.606 | -0.303
2 | COc1ccc([Si](C)(C)[C@@H]2[C@@H](CCO)O[C@]3(C(=O)N(Cc4ccc(NC(C)=O)cc4)c4ccccc43)[C@H]2C)cc1 | 1.55 | 2.99 (inactive) | 0.282 (inactive) | 34.6 (active) | 2.7 | 1.44 (inactive) | 0.0325 | 1.48 | 0.949 | 0.492 | 1.23 | -0.173 | 0.0018 | -2.27 (inactive) | 0.779 | 1.28 | 1.28 | 0.951 | -0.0026 | 0.387
3 | CO[C@H]1O[C@H](CO)[C@@H](OC(=O)Nc2ccc3c(c2)OCO3)[C@H](OC(=O)Nc2ccccc2-c2ccccc2)[C@@H]1OC(=O)Nc1ccccc1-c1ccccc1 | 1.54 | 2.12 (inactive) | 1.8 (inactive) | 0.91 (inactive) | 3.27 | 0.39 (inactive) | 0.0427 | 0.943 | 1.07 | -0.0179 | 1.29 | 0.277 | 0.542 | 0.176 (inactive) | 1.38 | 1.15 | 0.23 | 0.936 | 0.271 | -0.548
4 | CC(CCC(=O)OC[C@H]1O[C@H](C#Cc2ccccc2)C=C[C@@H]1Oc1ccc(C)cc1)=NO[C@@H](C)c1cn([C@H](CO)Cc2ccccc2)nn1 | 0.668 | 0.846 (inactive) | 0.21 (inactive) | 12.2 (active) | 0.373 | -0.434 (inactive) | -0.145 | 0.237 | 0.281 | -0.0461 | 0.737 | -0.406 | -0.52 | -1.62 (inactive) | 0.304 | -0.28 | 0.313 | 0.28 | 0.256 | -0.146
5 | CS(=O)(=O)CCOC(=O)C1=CC(CCCO)=CC(c2cccs2)N(Cc2cccc(OC(F)(F)F)c2)C=C1C(=O)OCCS(C)(=O)=O (stereo not given) | 1.57 | -0.522 (inactive) | -2.82 (inactive) | -1.34 (inactive) | 2.17 | -0.0221 (inactive) | 0.0651 | 0.025 | 0.993 | 0.0269 | 0.811 | 0.674 | 0.742 | 0.538 (inactive) | 0.739 | 0.873 | -0.37 | 0.14 | -0.06 | 0.915
